Screening results as filed in PubChem.
Sampled rows, rich in hits. Any-hit rate of the full collection: about 1.3%.
RGS4 inhibitor = Inhibitors of Regulator of G Protein Signaling (RGS) 4: qHTS; Regulator of G-protein signaling 4 (Homo sapiens), P49798; Transcreener GDP fluorescence polarization, RGS4-accelerated GTP hydrolysis; Potency, µM (highest dose often 114 µM), without a hit: top-dose activity change, negative = inhibition, usual class: inhibitors; 390,000 compounds, 0.039% hits; note: % is set by controls: 0 for no effect and ±100 for the full control effect; nearly all actives have a fitted effect of over 75% in size
Target sequence (P49798 whole entry, looked up): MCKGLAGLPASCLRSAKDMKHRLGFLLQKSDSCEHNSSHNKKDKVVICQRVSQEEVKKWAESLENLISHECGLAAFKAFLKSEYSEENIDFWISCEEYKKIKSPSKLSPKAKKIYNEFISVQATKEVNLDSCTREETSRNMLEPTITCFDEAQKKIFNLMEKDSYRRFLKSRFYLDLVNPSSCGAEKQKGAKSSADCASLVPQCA
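MLSMR compounds (23 nl, pin-transferred) preincubated 10 min at room temperature with a 500nM (2x) first reagent, then RGS4 at 900nM (2x) plus Transcreener GDP mix added; fluorescence polarization (620/688 nm) read before and after 90 min at 30 °C.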
BRCA1 expr act = qHTS Assay to Identify Small Molecule Activators of BRCA1 Expression. Potency, µM (titrated, usually from 46.1 µM), for inactives: at the top dose activation, actives largely listed as activators. 380,000 compounds, 1.1% hits. MCF7-BRCA1-FFLuc reporter, luminescence, 48 h; response scale: scaled: vehicle 0%, 10 µM genistein 100%. AID 624202, 2012; note: nearly all actives have a fitted effect of over 80% in size
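MCF7-BRCA1-FFLuc cells, 2000/well in phenol-red-free MEM, attached 2 h then treated 48 h at 37 C. Luciferase luminescence read 15 min after reagent; normalized to genistein maximum activation (10microM) and DMSO, concentration-response fitted.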
EPAC1 antag = qHTS for Antagonist of cAMP-regulated guanine nucleotide exchange factor 3 (EPAC1): primary screen; EPAC1 GEF assay, Rap1b-BODIPY-GDP exchange fluorescence; AID 720709, 2013; Rap guanine nucleotide exchange factor 3 (Homo sapiens), O95398; 360,000 compounds, 0.14% hits; Potency, µM (doses to about 115 µM), inactives show top-dose activity change, negative = inhibition, most hits filed as inhibitors;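 note: plate controls were vehicle for no effect and positive control for full effect; nearly all actives have a fitted effect of over 50% in size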
EPAC2 antag = qHTS for Antagonist of cAMP-regulated guanine nucleotide exchange factor 2 (EPAC2): primary screen; Rap guanine nucleotide exchange factor 4 (Homo sapiens), Q8WZA2; EPAC2 GEF exchange of Rap1B-BODIPY-GDP, fluorescence; Potency, µM (top dose mostly 114 µM), inactives show top-dose activity, negative = inhibition, usual class: inhibitors; 360,000 compounds, 0.18% hits; AID 720708, 2013; note: % is set by controls: 0 for no effect and ±100 for the full control effect; nearly all actives have a fitted effect of over 45% in size
EPAC1 agonist = qHTS for Agonist of cAMP-regulated guanine nucleotide exchange factor 3 (EPAC1): primary screen; 360,000 compounds, 0.073% hits; Potency, µM (highest dose often 154 µM), without a hit: at the highest dose activation, actives largely listed as activators; EPAC1 agonist qHTS, biochemical assay; response scale: 100% = response to 6.5 mM cAMP; Rap guanine nucleotide exchange factor 3 (Homo sapiens), O95398; AID 720707, 2013; note: nearly all actives have a fitted effect of over 60% in size
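Compounds were pinned as a concentration titration into mixtures of EPAC1 (100 nM), BODIPY-GDP-loaded Rap1B (250 nM) and GDP (50 uM). After 5 min at room temperature, fluorescence was followed for 30 min; activity was scaled to 6.5 mM cAMP.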
EPAC2 agonist = qHTS for Agonist of cAMP-regulated guanine nucleotide exchange factor 4 (EPAC2): primary screen. EPAC2 activation, biochemical qHTS; response scale: 100% = 6.5 mM cAMP response. Potency, µM (highest dose often 154 µM), for the others: at the highest dose activation, usual class: activators. 360,000 compounds, 0.079% hits; note: nearly all actives have a fitted effect of over 50% in size
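Exchange assay: 100 nM EPAC2 with 250 nM Rap1B-BODIPY-GDP and 50 uM GDP. Fluorescence (ex 480/em 540 nm) read every 5 min for 30 min at room temperature. Data normalized to 6.5 mM cAMP as agonist control.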
The depositor's hits bear a star; u = inconclusive; x = not tested or not shown; [ ] = another dose, or the depositor's remark. Calls come from the whole dose curve; as a rule, active = well fitted curve in the direction sought with a large enough effect; inconclusive = small, poorly fitted or top-dose-only effect, or another doubt; inactive = no such curve, though single readings can be large; an effect the other way counts as inactive or inconclusive. Potency is the fitted concentration of half-maximal effect.

SMILES | RGS4 inhibitor | BRCA1 expr act | EPAC1 antag | EPAC2 antag | EPAC1 agonist | EPAC2 agonist
CC(NC(=O)Nc1ccc(O)cc1)(C(F)(F)F)C(F)(F)F | -3% | 0% | 79µM* | u | -2% | -19%
CCn1c(-c2cc(-c3ccc(OC(C)C)cc3)nc3ccccc23)n[nH]c1=S | -24% | 7.1µM* | -4% | -4% | u | 24%
O=S(=O)(NC1CCN(Cc2ccccc2)CC1)c1ccc2ccccc2c1 | -38% | -26% | -24% | 2% | -6% | -3%
COc1ccccc1/C=C/C=c1\sc2nc(=O)c(Cc3ccccc3)nn2c1=O | u | -5% | 35µM* | 6% | 8% | u
Cc1cc(C(=O)CSc2nc(N)cc(N)n2)c(C)n1C1CC1 | -19% | -18% | 5% | 7% | 13% | 6%
COc1cc(SC)ccc1C(=O)Nc1ccc(C)cc1 | -10% | 39% | -2% | -6% | -1% | 16%
COC(=O)c1ccccc1-c1c2ccc(=N)cc-2oc2cc(N)ccc12 | u | -81% | 32µM* | u | -9% | 0%
Cc1ccc(C)c(OCc2cc(C(=O)N3C[C@@H](C)O[C@@H](C)C3)no2)c1 | -8% | 4.5µM* | -11% | -10% | -6% | 3%
COc1ccccc1NS(=O)(=O)c1ccc2ccccc2c1 | 12% | 0% | -4% | 13µM* | 16% | 23%
Nn1cnnc1N/N=C/c1ccc(F)cc1 | -23% | -92% | -2% | 11% | -5% | -8%
CC1CCc2c(sc3nnn(CC(=O)Nc4ccc(Cl)cc4)c(=O)c23)C1 (configuration not stated) | 10% | x | x | x | x | x
COC(=O)c1ccc(CNC(=O)CSc2nc3sc(C)c(C)c3c(=O)n2C)o1 | 31% | 4% | -2% | -5% | 3% | 10%
Cc1ccc(S(=O)(=O)N[C@@H](Cc2ccccc2)C(=O)CCl)cc1 | 7.5µM* | -41% | u | -17% | -8% | 12%
COc1ccccc1C(=O)Nc1ccc(N2CCN(S(C)(=O)=O)CC2)cc1 | -16% | 11µM* | 16% | 10% | 2% | 1%
COc1ccc2oc(C(=O)N3CCN(C/C=C/c4ccccc4)CC3)c(C)c2c1 | 10% | 1% | -19% | -2% | 11% | 28%
CCn1c(SCC(=O)NCc2cccs2)nnc1-c1ccncc1 | 0% | 18% | 3% | 5% | -7% | 4%
CCOC(=O)c1cnc(Nc2nc3ccccc3o2)nc1CSc1nnc(C)s1 | -25% | 5µM* | -1% | 0% | 5% | 2%
O=C1c2ccccc2-c2onc3ccc(NCCCn4ccnc4)c1c23 | -41% | -53% | 335% | 406% | 100µM* | -86%
O=C(Nc1ccc(-c2nc3ccccc3[nH]2)cc1)c1ccco1 | u | u | -9% | -9% | -1% | 2%
CC(C)CC1C(=O)N(Cc2cn(CCC3OCCO3)nn2)CCS(=O)(=O)N1Cc1ccc(-c2ccc(F)cc2)cc1 (configuration not stated) | x | -64% | -8% | 13µM* | -15% | 1%
Cc1ccc(CNc2ccc3c(c2)ncn3C)cc1 | -24% | 5µM* | 1% | 2% | 5% | 7%
CCCCOc1ccc(C(=O)NC)cc1 | -12% | 49% | -6% | -3% | 2% | 7%
CN1/C(=C\C=O)C(C)(C)c2ccccc21 | 0% | 11% | 6% | 3% | 11% | 15%
C#CCOc1nc(C)cc(C)c1S(=O)(=O)c1ccccc1C | 10% | -3% | 7% | 28µM* | 2% | 7%
